This note sets out measurements from PubChem BioAssay.

Active and inactive are the calls of the source.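 Rule for the calls: active = normalized viability below 100% at a tested concentration; inactive = the rest.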

The nature of the first test: ovarian cancer cell viability with rucaparib, profiling panel, oncology-focused library, rucaparib conditional (AID 1508598). Conditions: patient-derived ovarian cancer cells, CellTiter-Glo viability, 144 h; at 1.25 µM; OCI-C5x cells; with rucaparib 10 µM; stronger effect = lower value; 100% = cells with rucaparib alone. In general terms: In ATP-based viability assays light output follows the ATP content of the culture.
By viability is commonly meant a read-out of living cells in per cent, often relative to untreated cells. For the compound `C/C(=C\c1csc(C)n1)[C@H]1C[C@@H]2O[C@]2(C)CCC[C@H](C)[C@H](O)[C@@H](C)C(=O)C(C)(C)[C@H](O)CC(=O)O1`, the viability was 45.2% (active).

Regarding `C/C(=C\c1csc(C)n1)[C@H]1C[C@@H]2O[C@@H]2CCC[C@H](C)[C@H](O)[C@@H](C)C(=O)C(C)(C)[C@H](O)CC(=O)O1`, the viability is 25.2% (active).

On to `CC(C)[C@@]12O[C@@H]1[C@@H]1O[C@]13[C@]1(O[C@@H]1C[C@@H]1C4=C(CC[C@@]13C)C(=O)OC4)[C@@H]2O`, for which the viability is 9.48% (active).

Staying with this test, now noted: patient-derived ovarian cancer cells, CellTiter-Glo viability, 144 h; at 1.25 µM; OCI-C5x cells; without rucaparib; stronger effect = lower value.
Consider `C/C(=C\c1csc(C)n1)[C@H]1C[C@@H]2O[C@]2(C)CCC[C@H](C)[C@H](O)[C@@H](C)C(=O)C(C)(C)[C@H](O)CC(=O)O1`, for which the viability is 38.5% (active).

Turning to `C/C(=C\c1csc(C)n1)[C@H]1C[C@@H]2O[C@@H]2CCC[C@H](C)[C@H](O)[C@@H](C)C(=O)C(C)(C)[C@H](O)CC(=O)O1`, the viability was 24.3% (active).

As to `CC(C)[C@@]12O[C@@H]1[C@@H]1O[C@]13[C@]1(O[C@@H]1C[C@@H]1C4=C(CC[C@@]13C)C(=O)OC4)[C@@H]2O`, the viability is 10% (active).
